Holding throughout (type): functional
The test system of test [1] is Plasmodium falciparum. In words: GSK_TCMDC: Inhibition of Plasmodium falciparum 3D7 in whole red blood cells, using parasite LDH activity as an index of growth. Test compounds present at 2uM.
The test system of test [2] is Plasmodium falciparum. In words: GSK_TCMDC: Inhibition of Plasmodium falciparum Dd2 in whole red blood cells, using parasite LDH activity as an index of growth. Test compounds present at 2uM.
For test [3], the system named is HepG2. In words: GSK_TCMDC: Percent inhibition of human HepG2 cell line. Test compounds present at 10uM.

Where “and” joins values, the source holds several entries; their conditions need not be identical. Equal values may be shown once.

The term Inhibition denotes the change of the read-out against control, counted positive when it falls. As for `CC(=O)N(Cc1cccc(-c2ccc(CNCCc3ccccc3)cc2)c1)C1CCN(Cc2ccccc2)CC1.O=C(O)C(F)(F)F`, the Inhibition in test [1] was determined as 99%; in test [2], 50%; in test [3], 32%.

Regarding `Cc1cc(C(=O)NC2CCN(CC3(c4ccc(Cl)cc4)CCC3)CC2)on1`, the Inhibition in test [1] was 98%; in test [2] it was 95%; in test [3] it was 5%.

Regarding `COc1ccc(C2CNCc3c2cc(OC)c(OC)c3Cl)cc1.Cl` (centres undefined), the Inhibition in test [1] amounted to 98%; in test [2] it was 3%; in test [3], 42%.

Take `Cc1ccc2[nH]cc(C3CCN(CC4CCC(NC(=O)/C=C/c5ccc(Cl)c(Cl)c5)CC4)CC3)c2c1` (centres undefined): the Inhibition in test [1] is 100% and 94%; in test [2], 86% and 46%; in test [3], 37% and 29%.

As for `O=C(/C=C/c1c(Cl)cccc1Cl)NC1CCC(CN2CCC(c3c[nH]c4ccccc34)CC2)CC1` (centres undefined), the Inhibition in test [1] was 93% and 100%; in test [2], 21% and 42%; in test [3], 54% and 39%.

Regarding `CCCc1c(C(=O)NC2CCC(CN3CCC(c4c[nH]c5ccccc45)CC3)CC2)cnn1-c1c(Cl)cc(Cl)cc1Cl` (centres undefined), the Inhibition in test [1] amounted to 100%; in test [2], 49%; in test [3], 41%.

Take `Cc1cccc(C(=O)Nc2ccnc(N(C)C3CCN(Cc4cccc(O)c4)CC3)c2)c1.O=C(O)C(F)(F)F`: the Inhibition in test [1] came to 89%; in test [2], 62%; in test [3], 5%.

`O=C(/C=C/c1cc(F)c(F)cc1F)N1CCC(CN2CCC(c3c[nH]c4ccccc34)CC2)CC1`: the Inhibition in test [1] came out at 93%; in test [2] it was 3%; in test [3], 26%.

On to `CCCCCC(C)C(C)c1cc(O)c2c(c1)OC(C)(C)c1cnccc1-2.Cl` (centres undefined), for which the Inhibition is on record as 94% in test [1], 74% in test [2] and 7% in test [3].

`COCCNCc1cccc(-c2cccc(CN(C(=O)Nc3ccccc3)C3CCN(Cc4ccccc4)CC3)c2)c1.O=C(O)C(F)(F)F`: the Inhibition in test [1] came out at 100%; in test [2], 65%; in test [3], 28%.

With `CCCCCc1cc(O)c2c(c1)OC(C)(C)c1ccncc1-2.Cl`, the Inhibition in test [1] was 99%; in test [2] it was 57%; in test [3], 0%.

Take `CCOC(C(=O)OCC1CCCN1C)(c1ccccc1)c1ccccc1` (centres undefined): the Inhibition came out at 97% in test [1], 3% in test [2] and 13% in test [3].

Consider `COC(=O)c1ccc(C[C@@H](C)NC[C@H](O)c2cccc(C(F)(F)F)c2)cc1.Cl`, for which the Inhibition was found to be 97% in test [1], 93% in test [2] and 1% in test [3].

Take `COc1cc(C(=O)NC2CCC(CN3CCC(c4c[nH]c5ccccc45)CC3)CC2)cc(Cl)n1` (centres undefined): the Inhibition is on record as 99% in test [1], 45% in test [2] and 33% in test [3].

On to `O=C(O)C(F)(F)F.OC1(CNCc2ccccc2)CCN(CCc2c[nH]c3ccc(F)cc23)CC1`, for which the Inhibition in test [1] is recorded as 100%; in test [2] it was 4%; in test [3] it was 39%.

Take `O=C(C=Cc1ccc(F)c(Br)c1)N1CCC(CN2CCC(c3c[nH]c4ccccc34)CC2)CC1`: the Inhibition in test [1] came to 100%; in test [2], 9%; in test [3], 39%.

For the compound `O=C(/C=C/c1ccc(Cl)c(Cl)c1)N1CCC(CN2CCC(c3c(Br)[nH]c4ccccc34)CC2)CC1`, the values for the Inhibition in test [1], in test [2] and in test [3] were 100%, 99% and 41%, respectively.

Consider `O=C(/C=C/c1ccc(Cl)c(Cl)c1)NCCC1CCC(N2CCC(c3c[nH]c4ccc(O)cc34)CC2)CC1` (centres undefined), for which the Inhibition is listed as 100% in test [1], 3% in test [2] and 19% in test [3].

Regarding `CN(c1ccnc(Nc2ccc(CS(C)(=O)=O)cc2)n1)C1CCN(Cc2ccccc2)CC1`, the Inhibition in test [1] was determined as 83%; in test [2], 9%; in test [3], 10%.

As to `O=C(NC1CCC(N2CCC3(CC2)C(=O)NCN3c2ccccc2)CC1)c1cc2ccccc2[nH]1` (centres undefined), the Inhibition in test [1] was 98%; in test [2] it was 40%; in test [3], 0%.

For `Cl.NCC(=O)c1cc2c(cc1N)OCCO2`, the Inhibition in test [1] was 89%; in test [2], 42%; in test [3] it was 64%.

As for `O=C(Cc1cc(=O)oc2cc(O)ccc12)N1CCC(CN2CCC(c3c[nH]c4ccccc34)CC2)CC1`, the figures for the Inhibition in test [1], in test [2] and in test [3] were 94%, 0% and 1%, respectively.

As to `CN(C)c1cccc(CCNCCc2c[nH]c3ccc(Cl)cc23)c1.O=C(O)C(=O)O`, the values for the Inhibition in test [1], in test [2] and in test [3] were 94%, 75% and 19%, respectively.

Turning to `c1ccc(C(OCCC2CCN(Cc3cccnc3)CC2)c2ccccc2)cc1`, the Inhibition was 99% in test [1], 98% in test [2] and 12% in test [3].

With `O=C(NC1CCC(CN2CCC(c3c[nH]c4ccccc34)CC2)CC1)c1csc(-c2cccc(Cl)c2Cl)n1` (centres undefined), the results for the Inhibition in test [1], in test [2] and in test [3] were 99%, 41% and 34%, respectively.

Regarding `FC(F)(F)c1ccc(NC(=S)N2CCC(CN3CCC(c4c[nH]c5ccccc45)CC3)CC2)cc1`, the Inhibition came to 100% in test [1], 45% in test [2] and 35% in test [3].

For `COC(=O)c1ccc(CC(C)NCC(O)c2cccc(C(F)(F)F)c2)cc1.Cl` (centres undefined), the Inhibition is given as 97% in test [1], 87% in test [2] and 0% in test [3].

In the case of `Cc1cc(N(C)C2CCN(C)CC2)nc(Nc2ccc(Cl)cc2)n1`, the Inhibition in test [1] amounted to 98%; in test [2] it was 90%; in test [3], 15%.

The record behind these values is ChEMBL document CHEMBL1157539, “Thousands of chemical starting points for antimalarial lead identification” (Nature, 2010).
